NIH3T3 tox: NIH 3T3 cell cytotoxicity | NIH 3T3 viability, CellTiter-Glo ATP luminescence, 48-72 h | Potency, µM (top dose mostly 96.7 µM), for inactives: at the top dose activity change, negative = cytotoxicity, most hits filed as inhibitors | 94,000 compounds, 4.3% hits; note: nearly all actives have a fitted effect of over 55% in size
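NIH 3T3 cells at 400 cells/well received 23 nL of compound by pintool and were incubated 48 or 72 h at 37 °C. Viability was read as ATP-coupled CellTiter-Glo luminescence.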
NPR1 antag: antagonists of human natriuretic peptide receptor Npr1 | P16066 | HEK293 hNpr1 GloSensor cGMP, ANP-stimulated luminescence | Potency, µM (series often up to 46.3 µM), for the others: at the highest dose activity change, negative = inhibition, most hits filed as inhibitors | 76,000 compounds, 1.6% hits; calls by dose curve; note: nearly all actives have a fitted effect of over 60% in size
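Compound pre-incubated 30 min at room temperature on GloSensor-loaded HEK293 cells stably carrying hNpr1 and the pGS-40F cGMP biosensor. Stimulation uses hNppA at 0.1 nM final; luminescence is taken at baseline and 20 min post-agonist.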
HEK cytotox: cytotoxic compounds in HEK 293 cells. HEK 293 viability, ATP luminescence (CellTiter-Glo), 48-72 h. Potency, µM (titrated, usually from 115 µM), for inactives: at the top dose activity change, negative = cytotoxicity, usual class: inhibitors. 94,000 compounds, 6.6% hits. AID 1345083; note: nearly all actives have a fitted effect of over 60% in size
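Cytotoxicity was scored by loss of ATP-coupled luminescence (CellTiter-Glo) in HEK 293 cells. Compound treatment ran 48 or 72 hr at 37 degree Celsius, 5% CO2, 95% humidity.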
GPT2 inhibitor: blocks human glutamate pyruvate transaminase 2 | Potency, µM (titrated, usually from 57.7 µM), for the others: at the top dose activity change, negative = inhibition, most hits filed as inhibitors | Recombinant GPT2, coupled pyruvate oxidase/HRP Amplex Red fluorescence | 100,000 compounds, 0.25% hits | AID 1671188 | Q8TD30; note: nearly all actives have a fitted effect of over 60% in size
Target sequence (Q8TD30 whole entry, looked up): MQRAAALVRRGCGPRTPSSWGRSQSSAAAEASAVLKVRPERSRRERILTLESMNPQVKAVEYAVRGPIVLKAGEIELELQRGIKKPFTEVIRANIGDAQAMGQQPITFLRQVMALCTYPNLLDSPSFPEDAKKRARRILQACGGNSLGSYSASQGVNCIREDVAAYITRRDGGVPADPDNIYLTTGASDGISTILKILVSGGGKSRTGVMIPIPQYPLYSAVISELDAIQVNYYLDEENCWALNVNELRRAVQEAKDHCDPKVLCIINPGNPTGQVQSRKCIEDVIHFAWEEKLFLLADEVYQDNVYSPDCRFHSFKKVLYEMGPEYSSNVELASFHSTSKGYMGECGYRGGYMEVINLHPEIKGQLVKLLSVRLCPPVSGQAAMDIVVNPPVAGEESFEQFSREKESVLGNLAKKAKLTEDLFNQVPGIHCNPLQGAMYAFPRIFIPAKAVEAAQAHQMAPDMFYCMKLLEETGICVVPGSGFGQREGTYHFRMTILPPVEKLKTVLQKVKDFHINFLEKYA
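Fluorescence of coupled pyruvate oxidase/HRP/Amplex Red system (50uM Amplex, 30 min, dark) reports pyruvate formed by GPT2. Enzyme reaction: 10ng/uL GPT2, 2mM L-alanine, 250uM a-KG, 30 min room temperature, pH 7.5; 50uM AOA control.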
FLuc inh: Photinus pyralis luciferase inhibition; Potency, µM (highest dose often 115 µM), most hits filed as inhibitors; 76,000 compounds, 2.5% hits; purified P. pyralis luciferase, luminescence, biochemical; note: nearly all actives have a fitted effect of over 65% in size
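Biochemical qHTS: compound (6-point titration) added to 10uM D-luciferin plus 10uM ATP in Tris acetate pH 7.5 buffer with Mg, Tween-20 and BSA, then purified enzyme at 10nM; light output imaged.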
The depositor's hits bear a star; i = inactive; ? = inconclusive; . = no result shown; ! = a repeat was not active; [ ] = dose if it differs, or a comment. Rows were chosen to be rich in hits. Some 10% of all compounds tested hit in one or more screens of this group. Unless noted, calls come from the whole dose curve; as a rule, active = well fitted curve in the direction sought with a large enough effect; inconclusive = small, poorly fitted or top-dose-only effect, or another doubt; inactive = no such curve, though single readings can be large; an effect the other way counts as inactive or inconclusive. % is set by controls: 0 for no effect and ±100 for the full control effect; potency is the fitted concentration of half-maximal effect.

SMILES | NIH3T3 tox | NPR1 antag | HEK cytotox | GPT2 inhibitor | FLuc inh
COc1ccc(-c2nn(-c3ccccc3)cc2CN2CCN(C)CC2)c(F)c1 | ? | 8% | ? | i | ?
COCCNc1ncc(-c2cccc(F)c2)c2c1OCC2 | ? | -1%[70.6 µM] | ? | i | 79µM*
Cc1ccc(-n2c(C3CCN(C(=O)c4ccc(C#N)cc4)CC3)n[nH]c2=O)cc1 | 35µM* | 8% | -12% | -29% | i
COc1cccc(-c2cc(C(=O)NCC#N)c3cnn(C)c3n2)c1 | 40µM* | . | ? | . | .
CCc1nc(-c2c3n(c(=O)n(CC(=O)NCc4ccccc4)c2=O)CCCCC3)no1 | 3% | -27% | 0% | i | i
O=C(C[C@@H]1O[C@H](CNS(=O)(=O)c2ccc(Cl)cc2)[C@@H](O)[C@H]1O)N1CCN(c2ccc(F)cc2)CC1 | -30% | 0% | ? | -1% | i
CCN1c2cc(C(=O)Nc3cccc(C(C)C)c3)ccc2C(=O)N2CCCCCC21 (centres undefined) | 32µM* | -6% | 28µM* | i | i
N#Cc1ccc(C(=O)N2CCC(n3cc(-c4nc(-c5ccccc5)no4)nn3)CC2)cc1 | ? | 0% | ? | i | ?
CN1CCC(NC(=O)c2cccc3c2CCN3C(=O)Nc2ccccc2)CC1 | ? | -7% | -8% | i | 22µM*
Cc1ccc2nc(C3CCCN(CC4CCCC4)C3)[nH]c(=O)c2c1 (centres undefined) | ? | -29%[70.6 µM] | 71µM*! | 4%[88.5 µM] | i
COc1ccc(C(=O)N2CCCC(Cc3ncc(C)n3Cc3ccccc3)C2)c(OC)c1 (centres undefined) | -7% | -3% | -21% | -1% | 22µM*
Cc1ccccc1[C@H]1C[C@@H](O)[C@@H](O)[C@@H]1NS(=O)(=O)c1ccc(C(F)(F)F)cc1 | -26%[174 µM] | -4%[70.6 µM] | 100µM* | -10%[88.5 µM] | i
O=C(NCCOc1ccccc1)c1nc2c(o1)CCN(Cc1ccc3[nH]ccc3c1)CC2 | ? | ? | 71µM* | -10%[88.5 µM] | i
O=C1CO[C@H]2CCN(Cc3ccc4c(c3)CCO4)CC[C@@H]2N1Cc1ccccc1 | 100µM* | -21%[70.6 µM] | ? | i | i
O=C(NCc1cccnc1)c1ccc2oc(-c3ccc(C(F)(F)F)cc3)nc2c1 | ? | ? | 11µM* | i | i
Cc1noc2c(NCc3cccnc3)cc(-c3ccc(Cl)cc3)nc12 | ? | 7%[70.6 µM] | 100µM* | 4%[88.5 µM] | i
c1cc2c(cc1CNC1(Cc3cc(CN4CCCCC4)on3)COC1)OCO2 | -13%[174 µM] | -1%[70.6 µM] | -27%[172 µM] | i | i
COCc1ncc(C)n1CCNC(=O)c1cc(-c2ccc(C)cc2C)n[nH]1 | -20% | 1% | -3% | i | i
COc1ccccc1-c1[nH]nc2ncc(CNc3ccccn3)nc12 | ? | -8%[70.6 µM] | ? | i | i
O=C(Nc1cccc(C(F)(F)F)c1)c1cc(-c2ccc[nH]2)n[nH]1 | -3% | -24% | -5% | 2% | ?
COc1cccc(-c2cnc3[nH]cc(CC(=O)NCc4cccnc4)c3c2)c1 | ? | ? | ? | 5%[88.5 µM] | i
COCCN1CCCCCC(O)c2cc(C(=O)Nc3cc(C)ccc3OC)ccc21 (centres undefined) | ? | -2% | 45µM* | -4% | ?
COc1ccc(CCNC(=O)c2cc(-c3ccc(OC)cc3)nc3c2cnn3C)cc1 | ? | . | ? | i | .
Cc1cccc(-c2cccc(CN3CCC(NC(=O)c4ccc(Cl)cc4)CC3)c2)c1 | -21% | . | -30% | -7% | .
CCOCCCNC(=O)N1CCCCCC1c1nc(-c2ccncc2)no1 (centres undefined) | ? | 0% | ? | i | i
SMILES | NIH3T3 tox | NPR1 antag | HEK cytotox | GPT2 inhibitor | FLuc inh
COc1ccc(-c2nnc([C@H]3CCN(S(=O)(=O)Cc4ccccc4)C3)o2)cc1 | ? | -3%[70.6 µM] | ? | -8%[88.5 µM] | 50µM*
O=C(NCC1CCN(c2cc(-c3ccc(F)cc3)[nH]n2)CC1)c1c[nH]c2ccccc12 | 32µM* | -27% | ? | ? | ?
CCC(=O)Nc1cccc(C2OC(=O)N(Cc3ccc(C)cc3)C2C(=O)NCCOC)c1 (centres undefined) | -5% | -1% | 4% | i | i
CC(C)Oc1cccc(-c2nc(C(=O)NCc3ccccc3)cs2)c1 | ? | ? | 32µM* | i | i
CCOC(=O)C1CCN(C(=O)Cc2ccc(N(Cc3ccccc3)C(=O)c3ccco3)cc2)CC1 | ? | -23% | 40µM* | -1% | i
CC(C)N1CC(C(=O)NCc2ccc(F)c(F)c2)NC1=O (centres undefined) | -25%[138 µM] | . | -8%[172 µM] | i | .
Cc1cn2nc(C(=O)NCCc3ccccc3)cc2c(N2CCCC2)n1 | ? | 3% | ? | i | i
COc1ccc(-c2ccc3ncc(Nc4cnccn4)n3n2)cc1OC | 25µM* | 4%[70.6 µM] | ? | ? | i
CC(=O)NC1(C)CCN(Cc2cccc(-c3ccccc3)c2)C1 (centres undefined) | -26%[138 µM] | 1%[70.6 µM] | ? | -8%[88.5 µM] | i
COc1ccccc1Oc1ncccc1CNC(=O)C1CCOCC1 | i | 9% | i | ? | i
COCCCNC(=O)C1CCN(C(=O)c2nnn3c2COC(c2ccc(C)cc2)C3)CC1 (centres undefined) | i | -2% | -5% | i | 40µM*
CCCNC(=O)[C@@H]1Cc2c[nH]c3cccc(c23)[C@H](CC(C)C)N1 | ? | -2%[70.6 µM] | 50µM* | 4%[88.5 µM] | i
O=C(CCC1CCN(C(=O)CCc2c[nH]c3ccccc23)CC1)NCc1cccnc1 | i | 4% | i | i | i
Cc1ccc(Nc2ccnc(N3CCCC(C(=O)NCC(F)(F)F)C3)n2)cc1 (centres undefined) | 35µM* | . | ? | i | .
CC(C)CCN1CC[C@@H]2OCC(=O)N(Cc3c[nH]c4ccccc34)[C@H]2CC1 | ? | -16%[70.6 µM] | 100µM* | 1%[88.5 µM] | i
O=C(NC1CCN(Cc2cccc(-c3cccs3)c2)CC1)c1ccccc1 | -31% | . | 35µM*! | 5% | .
COc1ccc(Cl)cc1-c1ccc2c(c1)C(=O)N1CCN(C(=O)c3cccs3)C[C@@H]1C(=O)N2 | -28% | -16% | ? | -4% | i

Screens from PubChem BioAssay.
